Assay results from PubChem BioAssay (EPA / NIEHS).
Inconclusive results are not listed. Some structures have more than one record in an assay (separate samples or runs), and their calls can disagree. Calls of active or inactive are those of the source. How the source made its calls: active means hit-call score of the fitted dose curve at least 0.9, where 1 is the maximum; inconclusive means response in the unintended direction; inactive means score below 0.9.

What was measured:
[1] = ATG_XTT_Cytotoxicity: Cytotoxicity Assessment in the Attagene TRANS-FACTORIAL HepG2 Assay (AID 2283584);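 on AC50: cells exposed to compound for 24 h before reading; active means loss of viability signal versus DMSO baseline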
In short: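 HepG2 human liver cells, transiently transfected with multiple GAL4-UAS reporter units, were dosed and read at 24 h by XTT as cell number. Loss of signal was fitted relative to DMSO negative control baseline.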

[2] = TOX21_p53_BLA_p2_viability: Viability Assessment in the Tox21 HCT-116 p53 Agonism Beta-lactamase Assay, Phase 2 (AID 2283591);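 further: compound exposure lasted 16 h at 37 °C; actives lower the ATP signal meaning cytotoxicity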
In short: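 HCT116 p53-bla cells, 4000/well, dosed after 5 h plating (217-fold dilution of DMSO stocks) and incubated 16 h at 37C. Viability taken as cellular ATP by CellTiter-Glo luminescence after 30 min RT; signal loss marks cytotoxicity.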

[3] = TOX21_p53_BLA_p3_viability: Viability Assessment in the Tox21 HCT-116 p53 Agonism Beta-lactamase Assay, Phase 3 (AID 2283593);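 further: cells exposed to compound for 16 h before reading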
In short: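 HCT116 cells, 4000/well, dosed 5 h after plating by pin transfer (217-fold dilution from DMSO stock) and incubated 16 h at 37C, 5% CO2. Viability read as ATP luminescence with CellTiter-Glo after 30 min at room temperature.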

[4] = molecular target: Cellular tumor antigen p53 (Homo sapiens) (UniProt P04637); experiment: TOX21_p53_BLA_p3_ratio: Tox21 HCT-116 p53 Agonism Beta-lactamase Assay, Ratio, Phase 3 (AID 2283596)
Chain of Cellular tumor antigen p53 (Homo sapiens) (P04637 whole entry, looked up): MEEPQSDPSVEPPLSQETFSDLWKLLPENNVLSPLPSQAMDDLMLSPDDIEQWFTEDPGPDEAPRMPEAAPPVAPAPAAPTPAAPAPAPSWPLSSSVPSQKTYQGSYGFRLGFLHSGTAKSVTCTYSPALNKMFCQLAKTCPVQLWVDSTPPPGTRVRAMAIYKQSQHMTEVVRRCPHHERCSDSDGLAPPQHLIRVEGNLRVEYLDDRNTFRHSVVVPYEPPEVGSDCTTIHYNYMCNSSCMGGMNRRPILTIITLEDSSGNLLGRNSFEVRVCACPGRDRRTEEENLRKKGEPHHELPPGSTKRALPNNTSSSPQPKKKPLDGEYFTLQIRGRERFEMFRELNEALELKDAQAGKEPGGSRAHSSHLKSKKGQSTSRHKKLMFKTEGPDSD
In short: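 HCT116 p53-bla cells (4000/well) given compound in DMSO (217-fold dilution) after 5 h, incubated 16 h at 37C. CCF4-AM substrate 2 h at room temperature; 460/530 nm emission ratio, gain fitted against DMSO.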

[5] = molecular target: Cellular tumor antigen p53 (Homo sapiens) (UniProt P04637); experiment: TOX21_p53_BLA_p2_ratio: Tox21 HCT-116 p53 Agonism Beta-lactamase Assay, Ratio, Phase 2 (AID 2283592)
In short: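 HCT116 cells carrying a p53-responsive beta-lactamase reporter were plated, incubated 5 h at 37C, then dosed with compounds in DMSO (217-fold dilution) for 16 h. CCF4-AM substrate was added for 2 h at room temperature; the 460/530 nm emission ratio gave gain-of-signal activity relative to DMSO.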

[6] = TOX21_p53_BLA_p4_viability: Viability Assessment in the Tox21 HCT-116 p53 Agonism Beta-lactamase Assay, Phase 4 (AID 2283597);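 further: hits lower the luminescence signal meaning cytotoxicity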
In short: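 HCT116 p53-bla cells (4000/well) rested 5 h at 37C, then received compounds in DMSO (217-fold dilution) for 16 h at 37C, 5% CO2. CellTiter-Glo was added after the CCF4-AM read, and luminescence was read after 30 min at room temperature.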

Structure (SMILES) | outcome [1] | outcome [2] | outcome [3] | outcome [4] | outcome [5] | outcome [6] | AC50 [1] | AC50 [2] | AC50 [6]
CC(C)CCOC(=O)CC(C)C | inactive | inactive | inactive | inactive |  |  |  |  | 
CC(C)(C)C1CCC(O)CC1 (stereo not drawn) | inactive | inactive | inactive | inactive | inactive | inactive |  |  | 
COc1ccccc1NC(=O)CC(C)=O | inactive | inactive | inactive | inactive | inactive | inactive |  |  | 
O=S(=O)(O)CCCN1CCOCC1 | inactive | inactive |  |  |  | inactive |  |  | 
C=C/C(C)=C/C/C=C(\C)CCC=C(C)C | inactive | inactive | inactive | inactive |  |  |  |  | 
S=c1[nH][nH]c(=S)s1 | inactive | inactive |  |  | inactive | inactive |  |  | 
CCCc1ccc(O)cc1 | inactive | inactive | inactive |  | inactive | inactive |  |  | 
CC1(C)CC(N)CC(C)(CN)C1 (stereo not drawn) | inactive | inactive | inactive |  | inactive | inactive |  |  | 
CCCCC(CC)COCCO (stereo not drawn) | inactive | inactive |  | inactive | inactive |  |  |  | 
CN(C)CCC=C1c2ccccc2CCc2ccccc21 |  |  | inactive | inactive | inactive | inactive | 157 µM (active) | 74.2 µM (active) | 72.1 µM (active)
CC(=O)CC(=O)N(C)C | inactive | inactive |  | inactive | inactive | inactive |  |  | 
NC(=O)c1cccnc1 | inactive | inactive | inactive | inactive | inactive | inactive |  |  | 
C=CCOCC(O)CO (stereo not drawn) | inactive | inactive | inactive | inactive |  |  |  |  | 
CC(C)C(=O)OCC=Cc1ccccc1 | inactive | inactive |  | inactive | inactive | inactive |  |  | 
c1ccc(OCCOc2ccccc2)cc1 | inactive | inactive | inactive |  | inactive | inactive |  |  | 
